“And” between values parts separate entries of the source, which are not always exact repeats. Equal values may be shown once. More than one record can exist for a structure, and the calls need not agree. The source made the active and inactive calls. The calls were made as follows: active = hit-call score of the fitted dose curve at least 0.9, where 1 is the maximum; inactive = score below 0.9.

Usually AC50 stands for the concentration giving half of the maximal activity seen.

This assay can be described thus: BSK_3C_Proliferation: Cell Proliferation Assessment in the BioMAP Diversity Plus: 3C Assay (AID 2283006).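 As to AC50: potency may reflect either rise or fall in cell number versus DMSO.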 Conditions: primary human endothelial cells (HUVEC). The procedure: BSK_3C is a cell-based, multiplexed-readout assay that uses umbilical vein endothelium, a human vascular primary cell, with measurements taken at 24 hours after chemical dosing in a 96-well plate.BSK_3C_Proliferation is an assay component measured in the BSK_3C assay. It measures 0.1% sulforhodamine related to cell proliferation using Sulforhodamine staining technology.Data from the assay component BSK_3C_Proliferation was analyzed into 1 assay endpoint. This assay endpoint, BSK_3C_Proliferation, was analyzed with bidirectional fitting relative to DMSO as the negative control and baseline of activity. Using a type of viability reporter, measures of total protein for gain or loss-of-signal activity can be used to understand the viability at the cellular-level. Furthermore, this assay endpoint can be referred to as a secondary readout, because this assay has produced multiple assay endpoints where this one serves a viability function. To generalize the intended target to other relatable targets, this assay endpoint is annotated to the cell cycle intended target family, where the subfamily is proliferation.
The levels of cell surface (or secreted, indicated by the prefix "s") biomarker endpoints were measured by ELISA. Overt cytotoxicity to cells in confluent adherent cultures (all systems other than the BT system) was assessed by measuring total protein levels using sulforhodamine B (SRB) staining in parallel cultures at the time of biomarker measurements, indicated as SRB endpoints. For proliferation assays for adherent cell types, individual cell types are cultured at sub-confluence and relative cell numbers quantified by SRB staining at time points optimized for each system (48 h: 3C and CASM3C systems; 72 h: BT and HDF3CGF systems; 96 h: SAg system). SRB was performed by staining cells with 0.1% SRB after fixation with 10% TCA and reading wells at 560 nm.Viability and proliferation of PBMC (T cells) was quantified by Alamar Blue reduction for the SAg and BT systems. For PBMC viability (referred to as PBMC Cytotoxicity within the assay endpoint names), cells were plated (75,000/well in a 96-well plate) and then chemical samples added for 1 h before addition of activators, SEB and TSST-1 (20 ng/mL final concentration each). Cells were incubated for 90 h. Then, Alamar Blue (20 uL/well) (Invitrogen, Cat DAL1100) was added for 6 h, and the plates were read with a fluorescence microplate reader at 546/580 nm (excitation/emission). For PBMC proliferation, cells were plated and activated as above but incubated for only 16 h prior to addition of Alamar Blue. Plates were read after 6 h.
Regarding `C[C@@H]1C[C@H]2[C@@H]3CCC4=CC(=O)C=C[C@]4(C)[C@@]3(F)[C@@H](O)C[C@]2(C)[C@@]1(O)C(=O)COP(=O)(O)O`, the result was inactive. Regarding `CCC(=C(c1ccc(O)cc1)c1ccc(OCCN(C)C)cc1)c1ccccc1`, the AC50 was 5.85 µM (active). With `OCCC(F)(F)C(F)(F)C(F)(F)C(F)(F)C(F)(F)C(F)(F)F`, the result was inactive; the AC50 is 46.5 µM (active) and 56.6 µM (active). For the molecule `CC(C)CCCCCCOC(=O)CCCCC(=O)OCCCCCCC(C)C`, the result was inactive.

Take `COCC(C)O` (stereo not given): the outcome was inactive. The same measure, in the same setting: the result for `CCCCOCCO` reads “inactive”; that for `COc1ccc([N+](=O)[O-])cc1N`, “inactive”; that for `CCCCCCC(=O)O`, “inactive”.

With `O=C(O)Cc1cc(I)c(Oc2cc(I)c(O)c(I)c2)c(I)c1`, the AC50 is 21.3 µM (active). In the case of `CN1CCN(c2ccccc2/C=C2\SCCN(c3ccc(Cl)c(Cl)c3)C2=O)CC1`, the AC50 was 5.3 µM (active).

For the molecule `CCc1ccc(CCOc2ccc(CC3SC(=O)NC3=O)cc2)nc1` (stereo not given), the outcome was inactive. Consider `c1ccc2c(c1)Cc1ccccc1-2`, for which the result was inactive.

With `NC(=O)N(O)[C@@H]1C=C[C@H](Oc2cccc(Oc3ccc(F)cc3)c2)C1`, the AC50 is 9.97 µM (active).

For the molecule `CC[C@H](c1ccc(O)cc1)[C@@H](CC)c1ccc(O)cc1`, the AC50 is 15.9 µM (active). With `CCc1nn(C2CCCCC2)c2cc(C3(C#N)CCC(C(=O)O)CC3)ccc12` (stereo not given), the AC50 was 6.36 µM (active). As to `Cc1cc(C)c(O)c(C)c1`, the outcome was inactive. Still for that read-out and setting: then `COC(=O)CCCCC(=O)OC`, with “inactive”; and `CCOC(=O)CC(O)(CC(=O)OCC)C(=O)OCC`, with “inactive”. For the molecule `CC(C)(C)c1cccc(C(C)(C)C)c1O`, the AC50 was 36.4 µM (active).

On to `CCCCCCCCCCCCN1CCCC1=O`, for which the AC50 is 30.6 µM (active).

For `Nc1cccc2c(N)cccc12`, the outcome was inactive. As for `CCCCCCCCCCCCCCCS(=O)(=O)Oc1ccccc1`, the outcome was inactive. For the molecule `O=c1c(-c2ccc(O)cc2)coc2cc(O)ccc12`, the AC50 was 20 µM (active). As for `CCCCCCCCCCCCCC[N+](C)(C)C`, the AC50 is 1.73 µM (active). Consider `COCC(C)OCC(C)O` (stereo not given), for which the result was inactive.

In the case of `O=C(OCCOCCOC(=O)c1ccccc1)c1ccccc1`, the result was inactive.

For the molecule `N#C[C@@H]1CC(F)(F)CN1C(=O)CNC1CC2CCC(C1)N2c1ncccn1` (stereo not given in full), the result was inactive. For the molecule `CCCCC(CC)COC(=O)CCCCC(=O)OCc1ccccc1` (stereo not given), the result was inactive. The same measure, in the same setting: then `Oc1cccc(O)c1`, with “inactive”. In the case of `CCN(CC)CCNc1ccc(CNC=O)c2sc3ccc(OC)cc3c(=O)c12`, the AC50 is 13.8 µM (active). For the molecule `CC(C)(C)c1ccc(O)c(C(C)(C)C)c1`, the AC50 was 7.82 µM (active). Take `CCCCCCCC(=O)O`: the outcome was inactive. Consider `CCCOc1sc(C(=O)N2CCC(c3cc(CN)ccc3F)CC2)c(C)c1Br`, for which the AC50 is 4.84 µM (active).

On to `ClC1=C(Cl)C(Cl)(Cl)C(Cl)=C1Cl`, for which the AC50 is 3.29 µM (active). For `CCCCCCCCOC(=O)CCCCCCCCC(=O)OCCCCCCCC`, the result was inactive. Same read-out and setting: then `CN1CCC[C@H]1c1cccnc1`, with “inactive”; and `CC[C@H](C)[C@@H](C(=O)O)n1sc2ccccc2c1=O`, with “inactive”. For the molecule `NC(=O)N1C(=O)C(C(=O)c2cc(Cl)cs2)c2cc(F)c(Cl)cc21` (stereo not given), the AC50 is 11 µM (active). `CC(C)(C)c1cc(C(C)(C)C)c(O)c(C(C)(C)C)c1`: the outcome was inactive.

These data come from PubChem BioAssay (EPA / NIEHS).
